HT1080 IDH1KD tx: toxicity to HT-1080 IDH1 knockdown cells (counter line) | hit rate 2% among 360,000 | HT-1080 IDH1 knockdown viability, ATP luminescence, 48 h | AID 686971 | Potency, µM (titrated, usually from 46.1 µM), inactives show top-dose activity, negative = toxicity, most hits filed as cytotoxic;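 note: 0% = DMSO wells and -100% = cell-free medium wells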
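Cytotoxicity counter-line: IDH1KD HT-1080, 48 h, CellTiter-Glo. Curves classed by r2, magnitude and activity.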
TGFb SMAD3 inh: inhibitors of TGF-b signaling | HepG2 CAGA-GFP TGF-b/SMAD3 reporter, GFP fluorescence, 18 h; TGF-beta stimulated, 500 pg/mL final | Potency, µM (series often up to 46.1 µM), for the others: top-dose activity, negative = inhibition, actives largely listed as inhibitors | hit rate 1.2% among 410,000; note: % is set by controls: 0 for no effect and ±100 for the full control effect; nearly all actives have a fitted effect of over 65% in size
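HEPG2 CAGA-GFP cells (1000/well, DMEM with 1% FBS) were pre-incubated 2 h at 37 degrees C, given compound by pin tool, then stimulated with TGF-beta at 500 pg/mL final for 18 h before per-cell GFP fluorescence imaging.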
KB-3-1 tox: KB-3-1 parental cell cytotoxicity. hit rate 1.4% among 400,000. AID 1347075. KB-3-1 viability, CellTiter-Glo ATP luminescence, 72 h. Potency, µM (titrated, usually from 46.1 µM), most hits filed as cytotoxic; note: % is set by controls: 0 for no effect and ±100 for the full control effect; nearly all actives have a fitted effect of over 60% in size
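72 h, 37 °C compound treatment of KB-3-1 parental cells; CellTiter-Glo added, 10 min, luminescence read. Data corrected against DMSO-only plates and normalized before curve fitting.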
KB-V1 MDR tox: kills drug-selected multidrug resistant KB-V1 cells; KB-V1 MDR cells viability, CellTiter-Glo, 72 h; Potency, µM (highest dose often 46.1 µM), usual class: cytotoxic; hit rate 3.4% among 400,000; note: % is set by controls: 0 for no effect and ±100 for the full control effect; nearly all actives have a fitted effect of over 60% in size
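Luminescent ATP read-out (CellTiter-Glo, 10 min) measures survival of drug-selected KB-V1 MDR cells after 72 h, 37 degrees C compound exposure. Medium: phenol-red-free DMEM, 10% FBS. Values from fitted concentration-response curves.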
HepG2 tox: HepG2 cytotoxicity, counter-screen for TGF-b inhibitors | HepG2 CAGA-GFP viability, ATP luminescence, 18 h | Potency, µM (doses to about 46.1 µM), for inactives: at the top dose activity change, negative = cytotoxicity, most hits filed as cytotoxic | hit rate 0.76% among 410,000
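CellTiter-Glo luminescence gave cytotoxicity after 18 hours at 37 degrees C. The cells were HepG2 CAGA-GFP in 1% FBS DMEM, stimulated with 500 pg/mL TGF-beta after compound addition. %Activity was normalised to no-cell wells (complete cell-killing) and DMSO (no toxicity), and curves were fitted and classified.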
HT1080NT lethal: kills 2HG-producing HT-1080-NT fibrosarcoma cells; AID 686970; HT-1080-NT fibrosarcoma viability, CellTiter-Glo ATP luminescence, 48 h; hit rate 1.6% among 360,000; Potency, µM (top dose mostly 46.1 µM), for the others: at the top dose activity, negative = less viability, actives largely listed as cytotoxic;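 note: NT is the 2HG producing partner of a matched IDH1 knockdown line; 0% = DMSO-treated cells and -100% = media-only wells without cells; nearly all actives have a fitted effect of over 55% in size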
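HT-1080-NT fibrosarcoma cells (2HG-overproducing), 750 cells/well in RPMI with 5% FBS, dosed after 2 h and incubated 48 h at 37C. CellTiter-Glo luminescence normalized to DMSO and no-cell wells; concentration-response curves fitted and classed.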
* hit, by the source's call; i = inactive; ? = inconclusive; . = no result shown. An excerpt weighted towards active compounds, which were near 6.6% of everything screened. Calls come from the whole dose curve; as a rule, active = well fitted curve in the direction sought with a large enough effect; inconclusive = small, poorly fitted or top-dose-only effect, or another doubt; inactive = no such curve, though single readings can be large; an effect the other way counts as inactive or inconclusive. Potency is the fitted concentration of half-maximal effect.

SMILES | HT1080 IDH1KD tx | TGFb SMAD3 inh | KB-3-1 tox | KB-V1 MDR tox | HepG2 tox | HT1080NT lethal
CCCCN(CC)CCNC(=O)c1cc2c(=O)n(C)c3ccccc3c2s1 | ? | ? | i | ? | 12.6µM* | ?
N=c1ccn(Cc2ccc(F)cc2)cc1 | -22.4% | -16.7% | 5.8µM* | i | 20.1% | ?
O=C(OCc1ccccc1)N1CCN(C(c2ccnc3ccccc23)c2nnnn2-c2ccc3c(c2)OCCO3)CC1 (stereo not given) | ? | . | 23.1µM* | ? | . | ?
COc1ccc(C=NNc2nc3ccccc3s2)cc1 | -13.7% | -1.7% | i | i | -27.1% | -16.3%
O=C(CN1C(=O)CCSc2ccccc21)Nc1ccc(C(F)(F)F)cc1 | . | -3.1% | ? | ? | -6.7% | .
CCCC1=Nc2cc(C(=O)NCCCOC(C)C)ccc2Sc2ccccc21 | 18.4µM* | -29.2% | 4.61µM* | 7.31µM* | 4.6% | 11.6µM*
O=C(N/C=N/OCc1ccc(Cl)cc1Cl)NOCc1c(Cl)cccc1Cl | 16.4µM* | -15.5% | i | ? | 17.8µM* | 16.4µM*
CS(=O)(=O)c1ncc(Cl)c(C(=O)Nc2ccc(N3CCOCC3)cc2)n1 | 1.58µM* | ? | i | i | -100.9% | 3.55µM*
C[N+]1(CCCOC(=O)C2(c3ccccc3)CCCC2)CCOCC1 | -1.9% | ? | i | i | 11.2µM* | -4.5%
O=S(=O)(c1cccc(NC(=S)N2CCN(c3cccc(Cl)c3)CC2)c1)C(F)F | 23.1µM* | 0.0% | i | i | 5.2% | 20.6µM*
COc1cccc(CNCCNC(=O)c2nonc2N)c1 | -0.8% | -0.8% | i | i | -5.1% | -4.0%
Cc1ccc(/C=C/C(=O)c2cc(Br)ccc2OC(=O)c2ccco2)cc1 | ? | -14.5% | i | ? | 11.2µM* | ?
CCn1ncc(C2=NOC(C(=O)NCc3ccc(Cl)cc3)C2)c1C (stereo not given) | 6.31µM* | -15.3% | 2.31µM* | 4.61µM* | -3.6% | 4.47µM*
O=C(CSc1nc2ccccc2c(=O)n1CCCN1CCOCC1)Nc1ccc(Br)cc1 | 13µM* | -4.2% | i | i | -19.6% | ?
Cc1ccc(C)c(N2CCN(S(=O)(=O)c3ccc4[nH]c5c(c4c3)CCCCC5)CC2)c1 | . | -2.7% | i | ? | -14.4% | .
CCN(CC)c1ccc(-c2nn3c(-c4n[nH]c5c4CCC5)nnc3s2)cc1 | 2.31µM* | ? | ? | ? | -66.8% | 1.46µM*
Cc1ccc(NS(=O)(=O)c2ccc(C(=O)N3CCCCCC3)cc2)cc1 | -3.2% | ? | ? | 4.61µM* | 5.6% | -2.5%
COc1ccc2nc(NC(=O)CSc3nnc4n3C(C)(C)Cc3ccccc3-4)sc2c1 | 4.8% | 2.8% | i | i | -48.3% | 11.1%
COc1ccccc1N1CCN(/N=C\c2ccccc2)CC1 | 17.9% | -1.6% | i | i | -4.9% | 21.9%
CCOC(=O)c1c(NC(C)=O)sc2c(OCC(O)CNC(C)(C)C)c(Br)ccc12 (stereo not given) | -28.2% | ? | i | ? | 11.2µM* | ?
O=C(NCCCN1CCCC1)c1ccc2c(c1)N(Cc1ccc(F)cc1)C(=O)c1ccccc1S2=O (stereo not given) | -22.6% | -3.1% | i | ? | -28.4% | -16.9%
COc1ccc(S(=O)(=O)N2CCCC2CNC(=O)C(=O)NCc2cccs2)cc1 (stereo not given) | 11.8% | -12.4% | i | ? | -0.9% | 0.0%
O=C(O)CSc1nnc2c(n1)[nH]c1ccccc12 | -6.8% | 8.3% | i | i | 6.6% | -6.7%
O=C(N/N=C/c1ccc2c(c1)OCO2)c1cc(-c2ccncc2)nc2ccccc12 | 2.59µM* | -30.6% | 5.8µM* | i | -0.8% | ?
Cc1cccc(C(=O)NC(=O)Nc2ccc(-n3nc(C(F)(F)F)cc3C(F)(F)F)cc2)c1 | . | -4.7% | i | i | 1.4% | .
SMILES | HT1080 IDH1KD tx | TGFb SMAD3 inh | KB-3-1 tox | KB-V1 MDR tox | HepG2 tox | HT1080NT lethal
Cc1ccc(NC(=S)N/N=C/c2c(Cl)cccc2Cl)c(C)c1 | 0.517µM* | -28.4% | 0.581µM* | 1.16µM* | 4.2% | ?
CCCCc1nc2ccccc2c(=O)n1NC(=O)c1c(O)c2ccccc2n(C)c1=O | -6.6% | -26.4% | 13µM* | ? | -14.5% | -0.4%
CCN(CC)CCOC(=O)/C=C/c1ccccc1 | 0.5% | -15.0% | i | i | -17.8% | 1.3%
CCc1c(C)c2ccccc2[nH]c1=O | . | 11.1% | 4.11µM* | 2.31µM* | -4.1% | .
O=C(Cn1cc(SCc2ccc(C(F)(F)F)cc2)c2ccccc21)N1CCCC1 | . | ? | . | . | 10µM* | .
O=C(COc1ccc(-c2ccccc2)cc1)N1CCN(S(=O)(=O)Cc2ccccc2)CC1 | ? | ? | 3.66µM* | 4.61µM* | -16.7% | -22.9%
O=C(COC(=O)c1c2c(nc3ccccc13)/C(=C/c1ccco1)CC2)NC1CCCC1 | -12.8% | ? | i | 16.4µM* | -1.9% | 2.1%
CCc1cccc2sc(N3CCN(C(=O)C4CC4)CC3)nc12 | . | -29.5% | . | . | -37.2% | .
CC(=O)c1cccc(NC(=O)CCS(=O)(=O)c2ccc3c(c2)n(C)c(=O)c(=O)n3C)c1 | . | . | . | . | 5.7% | .
Cc1ccc(NC(=S)NNc2ncc(C(F)(F)F)cc2Cl)c(C)c1 | ? | ? | i | i | -31.9% | ?
Cc1ccc(Cl)cc1N1CCN(C(=O)CSc2nnc3n2C(C)(C)Cc2ccccc2-3)CC1 | -25.9% | -7.8% | ? | 11.6µM* | -11.6% | -15.7%
Cc1oc2ccc(O)c(CN3CCN(C)CC3)c2c1C(=O)Nc1ccc(C(C)C)cc1 | . | -24.6% | i | i | -24.8% | .
COCc1cn(CC(C)n2c(=O)c3ccccc3n2Cc2cc(C(C)C)no2)nn1 (stereo not given) | 9.2% | . | i | i | . | 4.5%
